Data taken from PubChem BioAssay (NCATS).
Records with an inconclusive call do not appear. A number with no mark means an inactive call. Calls of active or inactive are those of the source. Calls follow the shape of the dose curve; as a rule, active = well fitted inhibition curve with a large enough effect; inconclusive = small, poorly fitted or top-dose-only effect; inactive = flat fitted curve, though single readings scatter.

tested on: CP211; assay: qHTS profiling for inhibitors of Plasmodium falciparum proliferation (AID 504749); also: nearly all actives have a fitted effect of over 60% in size;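 as to activity, negative = inhibition: 0% = DMSO vehicle and full inhibition = artemisinin control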; conditions: P. falciparum in erythrocytes, SYBR Green DNA, 72 h; series mostly up to 28.7 µM; activity, negative = inhibition: at the top concentration
Method in brief: (§1)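 SYBR Green fluorescence of parasite DNA, read after lysis and overnight dark incubation, measured growth over 72 h in erythrocyte culture at 0.3% parasitemia and 2.5% hematocrit. Data normalised to DMSO and 0.29 uM artemisinin, with plate-drift correction.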
Potency is read from the fitted curve at half-maximal effect.

CCCCc1ccc(C(=O)O)nc1 was tested. Which “activity, negative = inhibition” value did it give?
The value was -5.59%.

For COC(=O)c1cncn1C(C)c1ccccc1 (centres undefined), which “activity, negative = inhibition” value is on record?
Its value is -3.43%.

Which Potency does the source give for O=[N+]([O-])c1ccc([As](=O)(O)O)cc1 here?
The Potency was 7.57 µM (active).

Cc1ccc(Cl)c(O)c1 was tested. Which “activity, negative = inhibition” value did it give?
The value was -6.41%.

How did the “activity, negative = inhibition” value turn out when CC(C)NC(C)Cc1ccc(I)cc1 (centres undefined) was run?
The value was -10.1%.

With CC(=O)OCC1=C(C(=O)O)N2C(=O)[C@@H](N)[C@@H]2SC1 as the molecule, how does the “activity, negative = inhibition” value read?
The value was -6.89% [at 12.8 µM].

For CCCCCCCCCCCCCCCC[N+](C)(C)C, which Potency is on record?
The Potency was 13.5 µM (active).

For CCCN1CCC[C@H](c2cccc(O)c2)C1, which “activity, negative = inhibition” value is on record?
The value was -2.87%.

For CN(C)[C@@H]1C(=O)C(C(N)=O)=C(O)[C@@]2(O)C(=O)C3=C(O)c4c(O)cccc4[C@@](C)(O)[C@H]3[C@H](O)[C@@H]12, which “activity, negative = inhibition” value is on record?
The value was -1.19%.

With COC(=O)[C@@H](N)CCCN=C(N)N[N+](=O)[O-] as the molecule, how does the “activity, negative = inhibition” value read?
Its value is 5.41%.

How did the “activity, negative = inhibition” value turn out when CC[N+]1(CCOC(=O)C(O)(c2ccccc2)c2ccccc2)CCCCC1 was run?
Its value is -6.79%.

Which Potency does the source give for CC(=O)[O][Hg][c]1ccccc1 here?
Its Potency is 15.1 µM (active).

How did the “activity, negative = inhibition” value turn out when Cc1cc(O)ccc1Cl was run?
Its value is -0.112%.

How did the “activity, negative = inhibition” value turn out when CCCCCCCCCC(CC)c1ccc(S(=O)(=O)O)cc1 (centres undefined) was run?
Its value is -3.3%.

O=C(O)COc1ccccc1 was tested. Which “activity, negative = inhibition” value did it give?
Its value is -2.38%.

Which “activity, negative = inhibition” value does the source give for c1ccc(C2(c3ccccc3)CC2C2=NCCN2)cc1 (centres undefined) here?
The value was -3.86%.

O=C(O)C(Cl)Cl was tested. Which “activity, negative = inhibition” value did it give?
The value was 3.52%.

How did the “activity, negative = inhibition” value turn out when C#CC1(O)CCC2C3CCC4=CC(=O)CCC4(C)C3CCC21C (centres undefined) was run?
Its value is -7.07%.

C[C@]12CCC(=O)C(O)=C1CC[C@@H]1[C@H]3CCC(=O)[C@@]3(C)CC[C@@H]12 was tested. Which “activity, negative = inhibition” value did it give?
Its value is 1.75%.

How did the “activity, negative = inhibition” value turn out when CN1C2CCC1CC(OC(=O)c1cc(Cl)cc(Cl)c1)C2 (centres undefined) was run?
The value was -0.23%.

Which “activity, negative = inhibition” value does the source give for NC(=O)CN1CC(O)CC1=O (centres undefined) here?
Its value is -0.0855%.

How did the “activity, negative = inhibition” value turn out when C=CCN1CC[C@]23CCCCC2[C@H]1Cc1ccc(O)cc13 (some centres undefined) was run?
Its value is 8.75%.

For C1CCC(NC2CCCCC2)CC1, which “activity, negative = inhibition” value is on record?
Its value is 0.543%.

tested on: CP215; assay: as above; conditions: P. falciparum in erythrocytes, SYBR Green DNA, 72 h; series mostly up to 28.7 µM; activity, negative = inhibition: at the top concentration
Method in brief: as §1

With CCCCc1ccc(C(=O)O)nc1 as the molecule, how does the “activity, negative = inhibition” value read?
Its value is 0.262%.

With COC(=O)c1cncn1C(C)c1ccccc1 (centres undefined) as the molecule, how does the “activity, negative = inhibition” value read?
The value was 2.78%.

O=[N+]([O-])c1ccc([As](=O)(O)O)cc1 was tested. Which Potency did it give?
Its Potency is 7.57 µM (active).

With NC1=NC(=O)N2CC12 (centres undefined) as the molecule, how does the “activity, negative = inhibition” value read?
The value was -20.7%.

For Cc1ccc(Cl)c(O)c1, which “activity, negative = inhibition” value is on record?
The value was -6.12%.

For CC(=O)OCC1=C(C(=O)O)N2C(=O)[C@@H](N)[C@@H]2SC1, which “activity, negative = inhibition” value is on record?
Its value is 2.09% [at 12.8 µM].

Which “activity, negative = inhibition” value does the source give for CCCN1CCC[C@H](c2cccc(O)c2)C1 here?
The value was -6.78%.

With COC(=O)[C@@H](N)CCCN=C(N)N[N+](=O)[O-] as the molecule, how does the “activity, negative = inhibition” value read?
Its value is 0.495%.

How did the “activity, negative = inhibition” value turn out when CC[N+]1(CCOC(=O)C(O)(c2ccccc2)c2ccccc2)CCCCC1 was run?
The value was 0.0462%.

CC(=O)[O][Hg][c]1ccccc1 was tested. Which Potency did it give?
Its Potency is 6.01 µM (active).

Cc1cc(O)ccc1Cl was tested. Which “activity, negative = inhibition” value did it give?
The value was -2.34%.

For CCCCCCCCCC(CC)c1ccc(S(=O)(=O)O)cc1 (centres undefined), which “activity, negative = inhibition” value is on record?
Its value is 3.12%.

Which “activity, negative = inhibition” value does the source give for O=C(O)COc1ccccc1 here?
Its value is 8.14%.

For c1ccc(C2(c3ccccc3)CC2C2=NCCN2)cc1 (centres undefined), which “activity, negative = inhibition” value is on record?
The value was -1.78%.

Which “activity, negative = inhibition” value does the source give for O=C(O)C(Cl)Cl here?
Its value is 11%.

Which “activity, negative = inhibition” value does the source give for C#CC1(O)CCC2C3CCC4=CC(=O)CCC4(C)C3CCC21C (centres undefined) here?
The value was 2.27%.

How did the “activity, negative = inhibition” value turn out when C[C@]12CCC(=O)C(O)=C1CC[C@@H]1[C@H]3CCC(=O)[C@@]3(C)CC[C@@H]12 was run?
The value was -2.77%.

CN1C2CCC1CC(OC(=O)c1cc(Cl)cc(Cl)c1)C2 (centres undefined) was tested. Which “activity, negative = inhibition” value did it give?
Its value is 6.24%.

NC(=O)CN1CC(O)CC1=O (centres undefined) was tested. Which “activity, negative = inhibition” value did it give?
Its value is -1.87%.

With C=CCN1CC[C@]23CCCCC2[C@H]1Cc1ccc(O)cc13 (some centres undefined) as the molecule, how does the “activity, negative = inhibition” value read?
The value was -1.19%.

C1CCC(NC2CCCCC2)CC1 was tested. Which “activity, negative = inhibition” value did it give?
Its value is 3.59%.
